Experimental data taken from the supplement of paper PMC13094657.
± gives the standard deviation of the averaged measurements.

Columns and labels:
MDA-MB-231 [1] = assay: cell viability relative to vehicle unstimulated control (fraction); higher = more viable cells; conditions: pre-treatment time: 18 h then 24 h IFNg/TNF
MDA-MB-231 [2] = assay: kynurenine production, fold change vs DMSO IFNg/TNF control; higher = more kynurenine produced (less inhibition); conditions: pre-treatment time: 18 h then 24 h IFNg/TNF
Method in brief: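 Fold change over cytokine-stimulated vehicle wells on the same plate is the measure used for kynurenine production, averaged across duplicate plates in the first screening round. MDA-MB-231 cells, seeded 24 h beforehand at 7 × 10^4/well in 96-well plates, were pre-treated 18 h with each natural product in 0.1% DMSO and stimulated 24 h at 37°C with IFNγ (1 U/ml) and TNF (6.25 ng/ml). Supernatants were read at 492 nm following trichloroacetic acid and p-dimethylaminobenzaldehyde treatment, against 0–100 μM standards.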
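For cell viability relative to vehicle unstimulated control in this document: viability of the cells left after supernatant collection, read with Deep Blue dye added for 4 h, as absorbance at 570 nm minus 600 nm.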

Row | Structure (SMILES) | cell viability (MDA-MB-231 [1]) | kynurenine production (MDA-MB-231 [2])
1 | CC1(C)CCC[C@](C)([C@H]2CC[C@]3(C)[C@@H]2[C@H](O)C[C@@H]2[C@@]4(C)CC[C@H](O)C(C)(C)[C@@H]4CC[C@]23C)O1 [Panaxadiol] (compound dose: 10 uM) | 1.04 ± 0.013 | 0.719 ± 0.088
2 | C=C1C(=O)O[C@@H]2C[C@@]3(C)CCCC(=C)[C@@H]3C[C@H]12 [Isoalantolactone] (compound dose: 10 uM) | 0.951 ± 0.082 | 0.255 ± 0.077
3 | CC(C)c1ccc2c(c1)CC[C@H]1[C@](C)(C(=O)O)CCC[C@]21C [Dehydroabietic acid] (compound dose: 10 uM) | 1.008 ± 0.0086 | 0.713 ± 0.23
4 | C[C@H]1[C@H](C)CC[C@]2(C(=O)O)CC[C@]3(C)C(=CC[C@@H]4[C@@]5(C)C[C@@H](O)[C@H](O)[C@@](C)(CO)[C@@H]5[C@H](O)C[C@]43C)[C@H]12 [Madecassic acid] (compound dose: 10 uM) | 0.899 ± 0.14 | 0.839 ± 0.093
5 | COC(=O)C1=CC[C@@]23CC[C@@H]([C@@](C)(/C=C/C=C(\C)C(=O)O)OC2=O)[C@@]3(OC(C)=O)CC1 [Pseudolaric Acid B] (compound dose: 10 uM) | 0.898 ± 0.035 | 0.62 ± 0.24
6 | CC(=O)OC/C1=C/[C@H]2[C@@H](OC(=O)/C=C/c3ccccc3)[C@@H](C)C[C@]2(OC(C)=O)C(=O)/C(C)=C/[C@@H]2[C@H](CC1)C2(C)C [Euphorbia factor L7a] (compound dose: 10 uM) | 1.086 ± 0.0038 | 0.948 ± 0.035
7 | CC1=CC(=O)[C@@H]2C[C@H]1C2(C)C [Verbenone] (compound dose: 10 uM) | 1.128 ± 0.0013 | 1.25 ± 0.13
8 | COc1cc2cc3c4c(cc5c(c4c2cc1OC)OCO5)CCN3C [Dehydrodicentrine] (compound dose: 10 uM) | 0.946 ± 0.021 | 0.807 ± 0.12
9 | O=C(O)c1cccnc1 [Nicotinic acid] (compound dose: 10 uM) | 0.917 ± 0.043 | 0.945 ± 0.13
10 | CC(C)C12CCC(C)(CC1)O2 [1,4-Cineole] (compound dose: 10 uM) | 0.907 ± 0.026 | 0.863 ± 0.11
11 | C[C@H]1O[C@@H](O[C@H]2CC[C@@]3(C)[C@@H](CC[C@]4(C)[C@@H]3C=CC3=C5CC(C)(C)CC[C@]5(CO)[C@@H](O)C[C@]34C)[C@]2(C)CO)[C@H](O[C@@H]2O[C@H](CO)[C@@H](O)[C@H](O)[C@H]2O)[C@@H](O[C@@H]2O[C@H](CO)[C@@H](O)[C@H](O)[C@H]2O)[C@H]1O [Buddlejasaponin IVb] (compound dose: 10 uM) | 1.07 ± 0.067 | 1.34 ± 0.071
12 | O=C(O)C1=CO[C@@H](O[C@@H]2O[C@H](CO)[C@@H](O)[C@H](O)[C@H]2O)[C@@H]2C(CO)=CC[C@H]12 [Geniposidic acid] (compound dose: 10 uM) | 1.02 ± 0.015 | 0.715 ± 0.065
13 | CCCCC/C=C/C=C/C(=O)O[C@H]1C(C)=C[C@]23C(=O)[C@@H](C=C(CO)[C@@H](O)[C@]12O)[C@H]1[C@@H](C[C@H]3C)C1(C)C [3-O-(2'E,4'EDecadienoyl)ingenol] (compound dose: 10 uM) | 0.9682 ± 0.0024 | 0.812 ± 0.086
14 | CC1(C)CC[C@]2(C(=O)O)CC[C@]3(C)C(=CC[C@@H]4[C@@]5(C)CC[C@H](O[C@@H]6O[C@H](C(=O)O)[C@@H](O)[C@H](O)[C@H]6O)C(C)(C)[C@@H]5CC[C@]43C)[C@@H]2C1 [Calenduloside E] (compound dose: 10 uM) | 1.07 ± 0.054 | 0.962 ± 0.087
15 | C=C1C[C@@]23CC[C@H]4[C@@](C)(CCC[C@@]4(C)C(=O)O[C@@H]4O[C@H](CO)[C@@H](O)[C@H](O)[C@H]4O[C@@H]4O[C@H](CO)[C@@H](O)[C@H](O)[C@H]4O)[C@@H]2CC[C@]1(O[C@@H]1O[C@H](CO)[C@@H](O)[C@H](O[C@@H]2O[C@H](CO)[C@@H](O)[C@H](O)[C@H]2O)[C@H]1O[C@@H]1O[C@H](CO)[C@@H](O)[C@H](O)[C@H]1O)C3 [Rebaudioside D] (compound dose: 10 uM) | 0.931 ± 0.038 | 0.9927 ± 0.0066
16 | CC(=O)OCC1=C[C@H]2[C@@H]3C(C)(C)[C@]3(OC(C)=O)[C@H](OC(C)=O)[C@@H](C)[C@]2(O)[C@@H]2C=C(C)C(=O)[C@@]2(O)C1 [Phorbol 12,13,20-triacetate] (compound dose: 10 uM) | 0.868 ± 0.26 | 0.8 ± 0.1
17 | C[C@@H]1O[C@@H](OC[C@H]2O[C@@H](Oc3c(-c4ccc(O)cc4)oc4cc(O)cc(O)c4c3=O)[C@H](O)[C@@H](O)[C@@H]2O)[C@H](O)[C@H](O)[C@H]1O [Kaempferol 3-rutinoside] (compound dose: 10 uM) | 1.1 ± 0.14 | 0.955 ± 0.049
